# Results published in publication PMC4552634, “A New Set of Chemical Starting Points with Plasmodium falciparum Transmission-Blocking Potential for Antimalarial Drug Discovery” (PLoS ONE, 2015).
# About 3,200 (25%) of roughly 13,000 compounds showed an effect of 50% or more. The list shows a part of the results.
# Test system: P. falciparum stage V gametocytes
# Design: BacTiter-Glo ATP luminescence viability of purified stage V gametocytes in 384-well plates, per cent inhibition versus DMSO
# Settings: 48 h, 5 µM; inhibitor
row,SMILES,% Inhibition [%]
1,CCCCCCCN(Cc1ccc(OC(C)(C)C(=O)OCC)cc1)C(=O)Nc1ccc(Cl)cc1OCC [TCMDC-131919],74.71
2,COc1ccc(CN(C)CCCOc2ccc(NC(=O)c3cccc4c(=O)c5cccc(F)c5[nH]c34)cc2)cc1OC [TCMDC-131846],60.98
3,CCCN1CCN(CCNc2c3ccccc3nc3ccccc23)CC1 [TCMDC-137549],102.5
4,O=C(Nc1ccc(Br)cc1)Nc1ccc(Cn2ncc(N3CCCNCC3)c(Cl)c2=O)cc1 [TCMDC-133329],-9.301
5,N#Cc1cccc(Nc2cc(C(F)(F)F)nc(Nc3ccccc3)n2)c1 [TCMDC-133458],7.387
6,O=C(Cn1c(CCc2cccc(F)c2F)nc(=O)c2ccccc21)N(Cc1ccc(-c2ccc(C(F)(F)F)cc2)cc1)C1CCN(C2CCOCC2)CC1 [TCMDC-136502],73.92
7,CC(C)Cc1nc(N2CCOCC2)c2nnn(Cc3ccccc3)c2n1 [TCMDC-124394],7.117
8,COCCNCc1cccc(-c2ccc3c(Nc4ccc(F)cc4Cl)ccnc3c2)c1 [TCMDC-138415],42.47
9,Cc1noc(C)c1-c1cccc(CNCc2ccc(-c3ccc(-c4nc5cc(F)ccc5[nH]4)s3)cc2)c1.O=C(O)C(F)(F)F [TCMDC-133054],12.51
10,COc1ccnc(NCCCNCc2cn(S(=O)(=O)c3ccccc3)c3ccccc23)c1 [TCMDC-140380],99.09
11,COc1cccc(C(=O)N2CCOC(CCN3CCC(c4ccccc4)CC3)(c3ccc(Cl)c(Cl)c3)C2)c1 (stereo not drawn) [TCMDC-135336],-36.5
12,O=C(NCCCCCN1CCC(c2c[nH]c3ccccc23)CC1)c1ccc(Cl)c(Cl)c1 [TCMDC-139112],-15.31
13,COc1cccc(NC(=O)COc2ccc(C(=O)Nc3nc4ccccc4[nH]3)cc2)c1 [TCMDC-125060],-14.04
14,CNC(=O)c1ccc2[nH]cc(C3CCN(CC4CCC(NC(=O)/C=C/c5ccccc5Cl)CC4)CC3)c2c1 (stereo not drawn) [TCMDC-139978],-4.902
15,Cc1nc2nc(N)nc(N)c2c(C)c1Cc1ccc(O)cc1 [TCMDC-137637],-12.62
16,CC(=O)Nc1ncc(C(=O)Nc2ccc(-c3cccc(-c4nc5ccc(F)cc5[nH]4)c3)cc2)s1 [TCMDC-136912],21.3
17,CC(=O)Nc1ccc(C(=O)Nc2cccc(-c3ccc(-c4nc5ccc(C(F)(F)F)cc5[nH]4)cc3)c2)cn1 [TCMDC-136832],60.22
18,CC(C)CN(c1nc(C(=O)NNC(=O)[C@H](CC2CC2)NC(=O)c2cc3cc(OCCN4CCCCC4)ccc3o2)cs1)C1CC1 [TCMDC-139232],55.6
19,COc1ccc2ncc(F)c(CCN3C[C@H](CNCc4cc(F)c5c(c4)NC(=O)CO5)[C@H](O)C3)c2n1 [TCMDC-136203],28.74
20,Cc1ccc(C)c(NC(=O)Nc2ccc(Nc3nc(C)cc(N4CCOCC4)n3)cc2)c1 [TCMDC-124751],3.565
21,CCc1nc(N)nc(N)c1-c1ccc(Cl)cc1 [TCMDC-125860],8.374
22,COc1ccc2c(c1)CC(NCc1ccc(-c3ccc4nc[nH]c4c3)cc1)C2 (stereo not shown) [TCMDC-133483],36.76

row,SMILES,% Inhibition [%]
1,Cc1cc(Nc2ncc(Cl)c(Nc3ccccc3C(N)=O)n2)n[nH]1 [TCMDC-134170],-34.04
2,COc1ccc(C2CC(c3cccs3)=NN2C(=O)COc2cccc(C(C)=O)c2)cc1OC (stereo not drawn) [TCMDC-125111],-18.64
3,NC(N)=Nc1ccc(NC(=O)Nc2ccc(N=C(N)N)cc2)cc1 [TCMDC-137208],-16.48
4,Cc1cc(N)nc2ccc(-c3ccc(CN)cc3)cc12 [TCMDC-137785],97.26
5,COc1ccc2cc(C(c3nnnn3CC3CCCO3)N3CCc4ccccc43)c(=O)[nH]c2c1 (stereo not shown) [TCMDC-123534],43.68
6,Cc1cc(=O)c(-c2ccc(Sc3ccc(Cl)cc3)cc2)c(C)[nH]1 [TCMDC-137403],33.38
7,CC(C)NCc1cccc(-c2cccc(NC(=O)c3cccc(Cl)c3)c2)c1 [TCMDC-132658],93.91
8,Clc1ccc(CNc2ccnc(NCc3ccc4c(c3)OCCCO4)n2)c(Cl)c1 [TCMDC-135116],30.31
9,CCCCSc1nc2c(c(=O)n1Cc1ccco1)C1(CCCCC1)Cc1ccccc1-2 [TCMDC-123896],-14.5
10,Cc1[nH]c(C)c(-c2ccc(Oc3ccccc3)cc2)c(=O)c1Br [TCMDC-137410],67.24
11,COc1ccc(CN2CCN(CCCCNC(=O)c3ccc(NC(=O)c4ccc(Cl)cc4)cc3)CC2)c(OC)c1 [TCMDC-138280],2.758
12,N#Cc1cncc(-c2nc3c(N4CCCC(N)C4)cccc3n2CCNCc2ccccc2)c1 (stereo not shown) [TCMDC-135364],-9.75
13,CN(C)[C@@H]1C(=O)C(C(N)=O)=C(O)[C@@]2(O)C(=O)C3=C(O)c4c(O)ccc(C#Cc5ccccn5)c4C[C@H]3C[C@@H]12 [TCMDC-138642],7.454
14,Cc1cccc(C(=O)NC(NC(=S)Nc2cc(Cl)ccc2Cl)C(Cl)(Cl)Cl)c1 (stereo not drawn) [TCMDC-124254],-20.87
15,CCCc1ccc(C(=O)N2C(c3nccs3)C(C(N)=O)CC2(CC(C)C)C(=O)O)cc1 (stereo not drawn) [TCMDC-138717],-10.33
16,CC(C)c1ccc(CN2CCC(NC(=O)c3ccc(-c4cccc(F)c4)s3)CC2)cc1 [TCMDC-134346],-27.58
17,O=C(Nc1ccc2c(c1)CCC2)N[C@H]1CCN(Cc2ccc(OCCCN3CCCCC3)cc2)C1 [TCMDC-141790],89.55
18,Cc1cccc2[nH]c(-c3cccc(-c4ccc(NC(=O)c5ccc(=O)[nH]n5)cc4)c3)nc12 [TCMDC-137034],-23.81
19,COc1cc2nc(N3CCC(CNC(=O)c4ccc(-c5ccc(C(=O)N(C)C)cc5C)cc4)CC3)nc(N3CCN(C)CC3)c2cc1OC [TCMDC-138724],15.4
20,CC(C)C[C@H](NC(=O)c1cc2ccccc2s1)C(=O)N[C@H]1CCN(Cc2ccc(I)c(OC3CCN(C)C3)c2)C1 (stereo partly shown) [TCMDC-140288],64.78
21,COc1ccc2ncc(C#N)c(CCN3CCC(NCc4ccc5c(c4)NC(=O)CO5)CC3)c2c1 [TCMDC-135645],-0.6152
22,O=C(/C=C/c1ccc(Cl)c(Cl)c1)NCCCCCCN1CCCN(C(=O)Nc2ccc(C(F)(F)F)cc2)CC1 [TCMDC-135937],-27.04

row,SMILES,% Inhibition [%]
1,NS(=O)(=O)c1cccc(N=Cc2c(O)[nH]c3ccc(S(=O)(=O)Cc4c(Cl)cccc4Cl)cc23)c1 [TCMDC-135947],101.9
2,O=C(CCc1cccc(O)c1)NCC(NCCCNc1cc(=O)c2ccccc2[nH]1)c1cc(Br)cc(Br)c1 (stereo not shown) [TCMDC-140319],-27.67
3,Cc1cccc2nc(-c3ccc(-c4ccc(CN5CCN(C6CCN(C)CC6)CC5)cc4)s3)[nH]c12 [TCMDC-133866],107
4,COc1cc(NC(=O)NC(CCN2CCC3(CCc4ccccc43)CC2)c2ccc(Cl)c(Cl)c2)cc(OC)c1OC (stereo not drawn) [TCMDC-141765],-19.84
5,COC(=O)c1ccc(CC(C)NCC(O)c2cccc(Oc3cccc(C(F)(F)F)c3)c2)cc1 (stereo not drawn) [TCMDC-131489],30.29
6,CCCCCCCCn1c2c(c(=N)c3c1CCC3)CCC2 [TCMDC-125309],92.39
7,CN(C)CCNCc1cccc(-c2ccc3c(Nc4ccc(F)cc4Cl)ccnc3c2)c1 [TCMDC-138412],66.82
8,Cc1ccc(Oc2c(-c3ccccc3CN3CCCC3CN(C)C)cnn(C)c2=O)cn1 (stereo not shown) [TCMDC-135100],-4.022
9,N=c1c2c(n(Cc3ccccc3)c3c1CCC3)CCCC2 [TCMDC-124229],-1.262
10,CCc1cc2c3c(N)nc(N)nc3ccc2n1C(C)(C)C [TCMDC-137306],29.54
11,CC1CN(c2nc(NCCc3ccc(O)cc3)nc(NCc3ccccc3-c3ccc(C(F)(F)F)cc3)n2)CC(C)N1 (stereo not shown) [TCMDC-138324],26.39
12,CN(C)Cc1cccc(-c2ccc(NC(=O)c3ccc4c(=O)n(CCN5CCCCC5)cnc4c3)cc2)c1 [TCMDC-132362],105.2
13,O=C(NC1CCC(N2CCC(c3ccccc3C(F)(F)F)CC2)CC1)c1cc2ccccc2[nH]1 (stereo not drawn) [TCMDC-132895],-39.86
14,Cc1ccc(/C=C/C(=O)NC2CCC(N3CCC(c4ccccc4C)CC3)CC2)cc1F (stereo not drawn) [TCMDC-133514],-74.34
15,Cc1ccc(NC(C)C(=O)Nc2ccc(C#N)cc2)cc1S(=O)(=O)N1CCCCC1 (stereo not drawn) [TCMDC-124508],-17.26
16,O=C(/C=C/c1ccc(Cl)c(Cl)c1)NCCCCCN1CCC(NC(=S)Nc2ccc(F)cc2F)CC1 [TCMDC-135900],33.5
17,N#CCCN1CCN(Cc2cccc(-c3ccc(-c4nc5ccccc5[nH]4)cc3)c2)CC1 [TCMDC-133852],-22.87
18,Cc1cc2c(cc1C(F)(F)F)N(C(=O)Nc1cc(OCCN(C(C)C)C(C)C)cc(C(F)(F)F)c1)CC2 [TCMDC-140341],-56.2
19,Oc1ccc(CCNc2nc(NCCOc3cccc4ccccc34)nc(N3CCNCC3)n2)cc1 [TCMDC-134132],-65.6
20,CCNC(=O)Nc1ccc(N(C)c2ccnc(Nc3ccc(CS(C)(=O)=O)cc3)n2)cc1 [TCMDC-138759],-39.6
